{"source": "PubChem BioAssay AID623911", "about": "(Vanderbilt High Throughput Screening Facility, 2012)", "note": "In all, about 2,100 compounds went through this assay and about 770 (37%) were called active. This is one part of the list. Values without a mark were called inactive.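 How the source made its calls: active means by-eye trace score of 1 for enhancers or -1 for inhibitors, so actives lie on both sides (some results past the limit were not filed as active); inactive means score 0, or 3 fluorescent, or 4 baseline rise.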", "data": [{"target": "G protein-activated inward rectifier potassium channel 2 (Homo sapiens) + G protein-activated inward rectifier potassium channel 1 (Homo sapiens) (UniProt P48051+P48549)", "sequence (P48051 whole entry, looked up)": "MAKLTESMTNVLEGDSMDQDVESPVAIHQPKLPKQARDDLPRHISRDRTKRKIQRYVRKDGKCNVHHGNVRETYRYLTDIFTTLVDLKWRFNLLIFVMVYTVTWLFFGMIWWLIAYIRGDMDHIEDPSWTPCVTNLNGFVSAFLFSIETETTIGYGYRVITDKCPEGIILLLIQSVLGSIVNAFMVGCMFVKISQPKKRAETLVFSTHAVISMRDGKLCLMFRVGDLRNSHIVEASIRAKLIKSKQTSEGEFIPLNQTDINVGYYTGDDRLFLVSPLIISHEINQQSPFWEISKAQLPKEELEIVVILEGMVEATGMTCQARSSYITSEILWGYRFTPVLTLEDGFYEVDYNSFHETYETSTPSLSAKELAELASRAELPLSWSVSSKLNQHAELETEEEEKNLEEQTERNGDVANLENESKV", "sequence (P48549 whole entry, looked up)": "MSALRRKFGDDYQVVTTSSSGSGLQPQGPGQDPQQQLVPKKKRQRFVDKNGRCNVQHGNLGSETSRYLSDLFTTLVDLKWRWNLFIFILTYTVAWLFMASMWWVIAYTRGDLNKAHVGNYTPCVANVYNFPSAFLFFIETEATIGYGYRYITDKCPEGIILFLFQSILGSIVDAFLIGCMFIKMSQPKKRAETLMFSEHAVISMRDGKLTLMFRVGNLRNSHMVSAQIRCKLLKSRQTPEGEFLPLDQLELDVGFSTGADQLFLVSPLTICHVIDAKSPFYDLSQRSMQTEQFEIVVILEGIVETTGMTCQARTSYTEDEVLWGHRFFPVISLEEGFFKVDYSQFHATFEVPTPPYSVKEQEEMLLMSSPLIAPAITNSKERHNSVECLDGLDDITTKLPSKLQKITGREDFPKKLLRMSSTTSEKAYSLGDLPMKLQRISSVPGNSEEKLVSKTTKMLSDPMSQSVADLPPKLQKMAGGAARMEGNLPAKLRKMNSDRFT", "experiment": "GIRK1/2 thallium flux modulators, retest, confirmation, cell-based, HEK293 rmGlu8/hGIRK1/2, FluoZin-2 (AID 623911)", "details": "HEK293 rmGlu8/hGIRK1/2, thallium flux FluoZin-2; actives lie on both sides; glutamate co-added at its EC20 level", "values": [{"smiles": "Nc1c(C(O)(C(F)(F)F)C(F)(F)F)ccc2ccccc12", "manual score": 0}, {"smiles": "Cc1onc(-c2ccccc2)c1C(=O)NNC(=S)NC(=O)c1ccc(Br)cc1", "manual score": "1 (active)"}, {"smiles": "Cc1cccc(-c2nc(CN3CCCC(C(=O)NC4CCCCC4)C3)c(C)o2)c1", "note": "(centres undefined)", "manual score": "-1 (active)"}, {"smiles": "Cc1ccc(/C(O)=C2\\C(=O)C(=O)N(c3cc(C)on3)C2c2cccc(Br)c2)cc1", "note": "(centres undefined)", "manual score": 0}, {"smiles": "CCOc1ccc(C(C)=O)cc1N1C(=O)C2C(C1=O)C1C=CC2C12CC2", "note": "(centres undefined)", "manual score": 0}, {"smiles": "O=C(NN=C1c2ccccc2-c2ccccc21)c1ccccc1Br", "manual score": 0}, {"smiles": "CCOC(=O)C(C)Oc1ccc2c(CC)cc(=O)oc2c1C", "note": "(centres undefined)", "manual score": 0}, {"smiles": "CCCCn1c(N)c(C(=S)NC(=O)CC(C)C)c(=O)n(C)c1=O", "manual score": "1 (active)"}, {"smiles": "Cc1ccc(OC(=S)Nc2ccccc2)c(C)c1", "manual score": 0}, {"smiles": "CCN(C(=O)c1cc(Cl)ccc1OC)C1CCCCC1", "manual score": -0.5}, {"smiles": "CC1=C(C)C(c2ccccc2)NC(=S)N1", "note": "(centres undefined)", "manual score": 0}, {"smiles": "CN1C2C=C3C(C#N)=C(N)C(C#N)(C#N)[C@@H](c4ccsc4)[C@@H]3C1CC2", "note": "(some centres undefined)", "manual score": -0.5}, {"smiles": "Fc1cc(F)c2nc(Nc3nc4c(F)cccc4s3)sc2c1", "manual score": 0.5}, {"smiles": "CC(C)OC(=O)/C(=C/c1cccnc1)NC(=O)c1ccccc1", "manual score": 0}, {"smiles": "COc1c(Cl)cc(Cl)cc1CNCCNCC(C)O", "note": "(centres undefined)", "manual score": "1 (active)"}, {"smiles": "CCC(=O)Nc1nc2ccc3nc(C)sc3c2s1", "manual score": 0}, {"smiles": "CC(C)(C)c1nn(-c2ccccc2)c2[nH]c(=O)c(CNCc3ccc4c(c3)OCO4)cc12", "manual score": 0}, {"smiles": "Cc1nc(/N=C(\\N)NC(=O)c2ccccc2)nc2ccccc12", "manual score": 0}, {"smiles": "CC(C)=CCC(C)(C)CNC(=O)NC1CCCCC1", "manual score": "1 (active)"}, {"smiles": "CN(C)CCNc1nc2c(c(=O)[nH]c(=O)n2C)n1CCCc1ccccc1", "manual score": 0}, {"smiles": "Cc1nc(NCCc2ccc(S(N)(=O)=O)cc2)c2c(C)c(C)sc2n1", "manual score": "1 (active)"}, {"smiles": "CCOc1ccc(-c2nnc(NC(=O)CCCOc3cccc(C)c3)o2)cc1", "manual score": 0}, {"smiles": "COC(=O)c1ccc2c(=O)n(CC3CCCO3)c(=S)[nH]c2c1", "note": "(centres undefined)", "manual score": 0}, {"smiles": "O=C(CSc1nc2ccccc2[nH]1)NC1CCCc2ccccc21", "note": "(centres undefined)", "manual score": 0}, {"smiles": "Cc1ccn2c(NC3CCCCC3)c(C(C)C)nc2c1", "manual score": "-1 (active)"}, {"smiles": "CN(C)Cc1cc(C(C)(C)C)c(O)c(C(C)(C)C)c1", "manual score": "-1 (active)"}, {"smiles": "Cc1ccc2cccc(Oc3nnnn3-c3ccccc3)c2n1", "manual score": "-1 (active)"}, {"smiles": "Cc1ccccc1C(=O)NNC(=S)NC(=O)c1ccccc1", "manual score": "1 (active)"}, {"smiles": "O=C(NC(=S)Nc1ccccc1)c1csnn1", "manual score": "1 (active)"}, {"smiles": "CN(C)Cc1c(O)ccc2occ(C(O)c3ccccc3)c12", "note": "(centres undefined)", "manual score": "-1 (active)"}, {"smiles": "Cc1ccc(NC(=O)CSC(N)=O)cc1Cl", "manual score": "1 (active)"}, {"smiles": "CC1=NN(c2ccccc2)C(=O)C1C(=O)c1ccc(Cl)cc1", "note": "(centres undefined)", "manual score": 0.5}, {"smiles": "Cc1cccc(C)c1NC(=S)NC(=O)CCc1ccccc1", "manual score": 0}, {"smiles": "CCOC(=O)Cn1c(=N)n(CCOc2cccc(C)c2)c2ccccc21", "manual score": "-1 (active)"}, {"smiles": "O=C(Nc1cccc(-c2nnc(-c3ccccc3)o2)c1)C1CCCO1", "note": "(centres undefined)", "manual score": 0}, {"smiles": "CC(C)C(=O)NC(=S)N(Cc1ccccc1)Cc1ccccc1", "manual score": "1 (active)"}, {"smiles": "COc1ccc2c(c1)C(C)=CC(C)(C)N2C(=O)CNCc1ccc2c(c1)OCO2", "manual score": "-1 (active)"}, {"smiles": "CCOc1ccc(-n2c(Cc3cc(=O)[nH]c(=O)[nH]3)nnc2SC(C)C(=O)OC)cc1", "note": "(centres undefined)", "manual score": 0}, {"smiles": "O=C1CC(c2ccncc2)c2cc3c(cc2N1)OCCO3", "note": "(centres undefined)", "manual score": 0}, {"smiles": "N#C/C(=C/c1ccc(N2CCOCC2)o1)c1nc2ccccc2[nH]1", "manual score": 3}, {"smiles": "Cc1ccc(-c2c(C)sc(NC(=O)C3C4CCC(O4)C3C(=O)O)c2C(=O)OC(C)C)cc1", "note": "(centres undefined)", "manual score": 0}, {"smiles": "CCOC(=O)N1CCC(n2c(=S)[nH]c3ccccc3c2=O)CC1", "manual score": 0}, {"smiles": "COc1cccc2sc(Nc3nc(-c4ccccn4)cs3)nc12", "manual score": "1 (active)"}, {"smiles": "CCCCn1c(=O)nc2n(-c3ccccc3)c3ccccc3cc-2c1=O", "manual score": 0}, {"smiles": "S=C(Nc1ccc(Oc2ccccc2)cc1)NC1CCCC1", "manual score": "1 (active)"}, {"smiles": "COC(=O)c1cc2sccc2n1CC(=O)N1CCCc2ccccc21", "manual score": "-1 (active)"}, {"smiles": "COc1ccc(S(=O)(=O)NCCC(=O)NC2CCCCCCC2)cc1", "manual score": 0}, {"smiles": "CCOc1ccccc1NC(=O)CSc1nnc(-c2ccccn2)n1Cc1ccco1", "manual score": 0}, {"smiles": "O=C(NC(=S)N1CCN(c2c(Cl)cccc2[N+](=O)[O-])CC1)c1cccs1", "manual score": "1 (active)"}, {"smiles": "CCOC(=O)Cc1csc(NC(=S)NC(=O)c2ccc(C)cc2)n1", "manual score": "1 (active)"}, {"smiles": "COc1c2occc2c(OC)c2c(=O)cc(C(F)(F)F)oc12", "manual score": 0}, {"smiles": "CCOC(=O)c1cc(-c2ccc(Cl)cc2)nc2c1c(C)nn2CCC#N", "manual score": 0}, {"smiles": "Cc1cccc(OCc2nnc(SCC(=O)N3CCc4ccccc43)n2C)c1", "manual score": 0}, {"smiles": "COC(=O)C(CC(C)C)NC(=O)c1ccc([N+](=O)[O-])c(C)c1", "note": "(centres undefined)", "manual score": 0}, {"smiles": "Cc1cccc(C(=O)CC(=O)c2cc(Cl)ccc2O)c1", "manual score": 0.5}, {"smiles": "NC1=NC2(CCCCC2)n2c(nc3ccccc32)N1", "manual score": 0}, {"smiles": "O=C(CSc1ccc2ccccc2c1Br)Nc1cccc(S(=O)(=O)NC2=NCCCCC2)c1", "manual score": 0}, {"smiles": "CON(c1nc(Cl)nc(N(C)C)n1)S(=O)(=O)c1ccccc1Cl", "manual score": "-1 (active)"}, {"smiles": "N=C1/C(=C/c2cccs2)C(=O)N=C2SN=C(SCc3ccccc3)N12", "manual score": "1 (active)"}, {"smiles": "CC(/C=N/n1c(-c2ccccc2)n[nH]c1=S)=C\\c1ccco1", "manual score": 0}, {"smiles": "CC(C)CC(=O)NC(=S)N(Cc1ccccc1)Cc1ccccc1", "manual score": "1 (active)"}, {"smiles": "C=CCN(CC=C)C(=S)NC(=O)c1ccc(-c2ccccc2)cc1", "manual score": "1 (active)"}, {"smiles": "COC(=O)[C@H](CC(C)C)NC(=O)Nc1ccc2c(c1)OCCO2", "manual score": 0}, {"smiles": "COc1ccc(N(CC(=O)NC2CCCC2)C(=O)Cn2nnc(-c3ccc(C)cc3)n2)cc1", "manual score": 0}, {"smiles": "CCc1ccc(C2=NN(c3ccc(S(N)(=O)=O)cc3)C(c3ccc(F)cc3)C2)cc1", "note": "(centres undefined)", "manual score": 0}, {"smiles": "CCOC(=O)c1ccc(N2C(=O)C(O)=C(C(C)=O)C2c2ccccc2)cc1", "note": "(centres undefined)", "manual score": 0}, {"smiles": "COc1ccccc1/C=C/C=N\\N1CCN(Cc2ccccc2Cl)CC1", "manual score": 0}, {"smiles": "CCCCOc1ccc(C(=O)NNC(=S)NC(=O)CC)cc1", "manual score": "1 (active)"}, {"smiles": "Cc1ccc(C(=O)NC(=S)Nc2ccccc2C(F)(F)F)cc1", "manual score": "1 (active)"}]}]}
